Laboratory results from publication PMC4336329 (PLoS ONE, 2015).
Screen size: about 310,000 compounds; about 14,000 (4.5%) showed an effect of 50% or more. The effect is printed as a negative number. The list comes from a sample in which strong results are over-represented; it also holds similar structures and randomly drawn compounds.

What follows are compounds tested against human ether-à-go-go-related gene (hERG) potassium channel (human, UniProt Q12809) (assay: primary screen, population patch clamp on CHO cells stably expressing hERG; higher = less effect of the substance).
Chain of human ether-à-go-go-related gene (hERG) potassium channel (Q12809 whole entry, looked up): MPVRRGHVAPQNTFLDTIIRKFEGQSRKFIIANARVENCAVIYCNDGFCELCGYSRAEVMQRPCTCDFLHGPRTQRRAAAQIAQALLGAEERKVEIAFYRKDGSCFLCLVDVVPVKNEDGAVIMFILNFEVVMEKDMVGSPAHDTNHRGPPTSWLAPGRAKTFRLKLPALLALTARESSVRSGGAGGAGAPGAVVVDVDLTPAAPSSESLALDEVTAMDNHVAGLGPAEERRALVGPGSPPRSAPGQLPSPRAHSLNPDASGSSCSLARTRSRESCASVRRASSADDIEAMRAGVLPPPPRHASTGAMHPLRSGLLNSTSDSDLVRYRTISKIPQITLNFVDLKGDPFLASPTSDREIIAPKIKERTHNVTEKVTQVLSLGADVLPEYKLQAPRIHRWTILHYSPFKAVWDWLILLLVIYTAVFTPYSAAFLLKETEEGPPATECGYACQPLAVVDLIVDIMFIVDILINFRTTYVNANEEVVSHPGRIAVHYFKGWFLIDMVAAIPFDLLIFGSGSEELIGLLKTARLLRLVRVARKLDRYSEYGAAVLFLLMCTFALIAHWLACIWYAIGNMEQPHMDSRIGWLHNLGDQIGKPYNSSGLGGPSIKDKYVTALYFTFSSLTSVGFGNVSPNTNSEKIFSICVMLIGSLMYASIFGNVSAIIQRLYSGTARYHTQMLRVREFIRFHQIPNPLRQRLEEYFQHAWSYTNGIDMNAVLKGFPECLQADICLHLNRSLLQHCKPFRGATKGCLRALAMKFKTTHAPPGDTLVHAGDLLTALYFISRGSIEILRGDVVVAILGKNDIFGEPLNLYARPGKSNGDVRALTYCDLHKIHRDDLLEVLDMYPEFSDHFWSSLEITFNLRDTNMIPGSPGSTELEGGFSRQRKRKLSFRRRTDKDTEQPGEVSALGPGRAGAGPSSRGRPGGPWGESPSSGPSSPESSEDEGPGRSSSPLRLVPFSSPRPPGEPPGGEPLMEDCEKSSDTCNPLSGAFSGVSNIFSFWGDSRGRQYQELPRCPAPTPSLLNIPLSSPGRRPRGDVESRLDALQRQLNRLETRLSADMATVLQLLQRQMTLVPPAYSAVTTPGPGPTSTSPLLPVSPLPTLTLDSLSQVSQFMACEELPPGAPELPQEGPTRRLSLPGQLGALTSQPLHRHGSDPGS
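Note: peak tail current of the secondary pulse compared with the same well before compound.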

| SMILES | hERG current change (%, negative = inhibition) at 10uM |
| --- | --- |
| CC(O)CNC(=O)c1ccc(-c2nn(C)c(=O)c3ccccc23)cc1 (stereo not shown) | -0.479% |
| CCCn1nnnc1SCC(=O)Nc1sc(C)c(C)c1C#N | 0.801% |
| Cc1nc2cc(NS(=O)(=O)c3cccc(F)c3)ccc2s1 | 7.97% |
| CCOC(=O)Nc1ccc2c(c1)ncn2C1CCCCC1 | -8.98% |
| CN(Cc1nccs1)C(=O)C1CCC(=O)N(CCc2ccc(Cl)cc2)C1 (stereo not shown) | -81.5% |
| O=C(CSc1nc2ccccc2c(=O)n1CC1CCCO1)Nc1ccccc1Cl (stereo not shown) | -22.1% |
| NC(=O)COC(=O)c1ccccc1SCC(=O)NC1CCCCCCC1 | 12% |
| CCN(CC)S(=O)(=O)c1ccc2c(c1)nc(CCC(=O)OCC(=O)Nc1cc(OC)cc(OC)c1)n2C | -48.5% |
| CC1CC(C)CN(CCCNC(=O)c2csc3c2CCCCC3)C1 (stereo not shown) | -61.2% |
| O=c1[nH]c(=S)n(CCC2=CCCCC2)c(O)c1C=NCCCn1ccnc1 | -69.3% |
| O=C(NCCCn1ccnc1)c1ccc(-c2ccccc2)cc1 | -21.6% |
| CCCCNC(=S)Nc1ccc2nc(N3CCN(CC)CC3)cc(C)c2c1 | -44.6% |
| O=C(Cc1ccccc1[N+](=O)[O-])N1CCN(c2ccccc2F)CC1 | 3.23% |
| Cc1ccc(S(=O)(=O)N(C)C)cc1NC(=S)NNC(=O)C1CC1 | -54.6% |
| Cc1ccc2nc(SCC(=O)Nc3ccc(F)c([N+](=O)[O-])c3)[nH]c2c1 | -2.06% |
| O=[N+]([O-])c1cc(/C=N/O)ccc1Sc1ccccc1 | 13.7% |
| COc1cc(OC)cc(-c2cc3nc(C)c(CCC(=O)NCc4ccccc4)c(C)n3n2)c1 | -33.8% |
| CN(C)C(=S)NC1(C)CCS(=O)(=O)C1 (stereo not shown) | 6.89% |
| O=C1C(=O)N(CC2CCCO2)C(c2ccco2)/C1=C(/O)c1ccc(F)cc1 (stereo not shown) | -13.4% |
| CCc1ccc(CNc2ccc3c(c2)ncn3CC)cc1 | -19.7% |
| COc1ccc(N2CCN(c3cc(C)nc4ccc(OC)cc34)CC2)cc1 | -69.1% |
| CCOC(=O)c1cnc(SCC(=O)Nc2ccccc2C(=O)OC)nc1N | -13.1% |

| SMILES | hERG current change (%, negative = inhibition) at 10uM |
| --- | --- |
| Cc1ccc(OCc2cc(C(=O)N3CC4C[C@@H]5CC3C[C@H](C4)C5)no2)cc1C | 15.7% |
| c1ccc2c(CN3CCCCC3)c[nH]c2c1 | -38% |
| O=C(NCC1CCCO1)c1cc(-c2ccncc2)nc2ccc(S(=O)(=O)N3CCOCC3)cc12 (stereo not shown) | -24.5% |
| Cc1cc(N2CCN(C(=O)c3ccco3)CC2)nc(-c2ccccc2)n1 | -65.4% |
| CCn1c(CNC(=O)c2ccc(OC)c(OC)c2)nnc1SCC(=O)Nc1ccccc1 | -21.5% |
| CC[n+]1c(/C=C/c2ccc(N(C)C)cc2)ccc2ccccc21.[I-] | -72.9% |
| CC12CN3CN(C1)CC(c1ccccc1)(C3)C2=O | 12.7% |
| CC1CN(C(=O)CN2C(=O)c3ccccc3C2=O)CC(C)O1 (stereo not shown) | 6.42% |
| COc1ccc(OCCN(C)Cc2ccccc2)cc1 | -41.9% |
| Nc1ccc(NC(=O)c2ccco2)c(Cl)c1 | 12.9% |
| COc1cc(OC)cc(C(=O)OCC(=O)NCc2ccco2)c1 | 2.94% |
| CCOC(=O)c1sc2nc(SCC#N)n(CCCN3CCCC3=O)c(=O)c2c1C | -62.9% |
| Clc1ccc(-c2cc(-c3nnc4n3CCCCC4)c3ccccc3n2)cc1 | -42.1% |
| CC(C)N1CC(O)=C(c2ccccc2)C1=N | -0.355% |
| c1cncc(-c2nc(N3CCOCC3)c3ccccc3n2)c1 | -17% |
| COC(=O)Cc1c[nH]c2cccc(OCC(O)CN(Cc3ccc([N+](=O)[O-])cc3)C(C)(C)C)c12.Cl (stereo not shown) | -4.66% |
| O=[N+]([O-])c1cccc2c(N3CCCC3)ccnc12 | -77.7% |
| O=C(O)CCNC(=O)/C(=C/C=C/c1ccccc1)NC(=O)c1ccccc1 | 16.6% |
| O=C(O)/C=C\C(=O)O.c1ccc(Sc2ccccc2CN2CCCC2)cc1 | -50.7% |
| O=C(c1cccc(S(=O)(=O)N2CCOCC2)c1)N(CCO)Cc1ccccc1 | -19.8% |
| CC(=O)Nc1cccc(NC(=O)CSc2nc(=O)n(CCN3CCOCC3)c3c2CCC3)c1 | -2.96% |
| O=C1c2ccccc2C(Nc2ccc(S(=O)(=O)N3CCCCC3)cc2)N1Cc1ccco1 (stereo not shown) | -22.7% |

| SMILES | hERG current change (%, negative = inhibition) at 10uM |
| --- | --- |
| Cn1c(=O)oc2cc(S(=O)(=O)NC3CCN(Cc4ccccc4)CC3)ccc21 | -36.4% |
| Cc1cccc(NC(=O)C(=O)NCc2ccc3c(c2)OCO3)c1C | -16.5% |
| COc1ccc(CNC(=O)C(C)N2CCN(S(=O)(=O)c3ccccc3F)CC2)cc1 (stereo not shown) | -15.9% |
| Cc1nn(-c2ccccc2)c(C)c1C(=O)OCC(=O)Nc1ccccc1 | -7.85% |
| O=[N+]([O-])c1ccc(NCc2ccncc2)cc1 | -3.55% |
| COC(=O)C1CN(C(=O)COc2cc(C)c(Cl)c(C)c2)c2ccccc2O1 (stereo not shown) | 18.9% |
| CN1C(=O)C(C)(C)c2cc(S(=O)(=O)N3CCN(c4ccccc4F)CC3)ccc21 | -3.03% |
| Cc1ccc(N(C(=O)c2csnn2)C(C(=O)NC2CCCCC2)c2ccncc2)cc1 (stereo not shown) | -1.71% |
| Cc1ccccc1NC(=O)c1ccccc1NC(=O)c1ccccc1F | 11.3% |
| CCOc1cc(-c2sc(Nc3ccccc3)n[n+]2-c2ccc(F)cc2)ccc1OC.[Cl-] | 23.6% |
| O=C(O)c1cc(-c2ccccc2)nn1CC1CC(c2cccc([N+](=O)[O-])c2)=NO1 (stereo not shown) | 19.1% |
| C[C@@H](C(=O)N[C@@H](Cc1c[nH]c2ccccc12)C(=O)O)n1nnc2ccccc2c1=O | 41.7% |
| CCN1CCN(c2ccc(NC(=O)c3ccc(F)cc3)cc2Cl)CC1 | -75.6% |
| CN1CCN(CCOc2cccc(Cl)c2)CC1.Cl | 1.19% |
| CCOC(=O)C1(CC2CCCCO2)CCN(Cc2c(C)cc(C)cc2-n2cccn2)CC1 (stereo not shown) | -77.8% |
| COc1ccc(Br)cc1C(=O)Nc1ccccc1N1CCN(C(=O)c2ccccc2)CC1 | -52.4% |
| CC(C)NC(=O)CCS(=O)(=O)c1ccc(Br)s1 | 16.1% |
| CCOC(=O)/C=C/[C@H]1CCc2cccc(Cl)c2O1 | 9.23% |
| COc1ccc(CCC(=O)N2CCN(C(=O)c3ccccc3)CC2)cc1 | 5.76% |
| COc1cc(OC)cc(C(=O)Nc2cccc(-c3ccc(N4CCOCC4)nn3)c2)c1 | 14.5% |
| CCOC(=O)C1CCN(CC(=O)c2c(C)[nH]c3ccccc23)CC1 | -39.7% |
| COc1ccc(C(=O)COC(=O)c2ccc3c(c2)OCO3)c(OC)c1 | -16.9% |

| SMILES | hERG current change (%, negative = inhibition) at 10uM |
| --- | --- |
| O=C(O)c1ccc(-c2ccc(OS(=O)(=O)c3ccccc3F)cc2)cc1 | 9.84% |
| COc1ccc(C2=NCC(=O)N(CC(=O)NCc3ccco3)c3sc4c(c32)CCCC4)cc1OC | -17.3% |
| O=C(CN1C(=O)NC2(CCCCC2)C1=O)N1CCN(S(=O)(=O)c2ccc(F)cc2)CC1 | 4.02% |
| COc1ccc(-c2nn(C)c3sc(C(=O)NCCN(C)C)cc23)cc1OC | 15.4% |
| COC(=O)c1cc(Cl)cc2c(C)c(C3(O)CCCCC3)[nH]c12 | 15% |
| CN(CCCC1CCCC1)C(=O)CCc1nnc(-c2ccccc2)o1 | -22.7% |
| COc1ccc2[nH]cc(C(O)CN3CCN(c4ccccc4F)CC3)c2c1 (stereo not shown) | -22% |
| COc1ccc2c(c1OC)C(=O)OC2C1c2c(cc3c(c2OC)OCO3)CCN1C.Cl.O (stereo not shown) | -13.7% |
| CC(=O)c1cccc(CN2CCCC(C(=O)c3ccc4c(c3)OCO4)C2)c1 (stereo not shown) | -64.9% |
| CC1(C2CC2)NC(=O)N(CC(=O)Nc2ccc(Cl)c([N+](=O)[O-])c2)C1=O (stereo not shown) | -1.15% |
| Cc1ccc(S(=O)(=O)N(C)C)cc1NC(=O)COC(=O)c1c(-c2ccccc2)noc1C | -24.8% |
| CC(C)c1onc(C(=O)N2C(C)CCCC2C)c1[N+](=O)[O-] (stereo not shown) | 18.8% |
| O=C(O)c1ccccc1C(=O)c1ccc2c(c1)N(Cc1cccc(F)c1)C(=O)CO2 | -18.1% |
| CC1(c2ccc(OC(F)F)cc2)NC(=O)N(CC(=O)Nc2ccc(S(N)(=O)=O)cc2)C1=O (stereo not shown) | 1.64% |
| Cc1ccc(NC(=O)c2ccc(NC(=O)C3CCCCC3C(=O)O)cc2)cc1 (stereo not shown) | 14.4% |
| CC1CN(CC(=O)NC(C)c2ccccc2)CC(C)O1 (stereo not shown) | 9.23% |
| CCOC(=O)C1(Cc2ccc(Cl)cc2)CCN(C(=O)C2=NNC(=O)CC2)CC1 | -69.6% |
| CCc1nn(CCCC(=O)NCc2ccc(C)cc2)c(=O)c2cc3occc3n12 | -8.1% |
| COc1ccc(-c2noc(CN(C(=O)c3c(-c4ccccc4Cl)noc3C)C(C)C)n2)cc1 | 14.8% |
